Data from the supplement of paper PMC13380429.

Tested on: Vero E6 infected with SARS-CoV-2
Test: inhibition of SARS-CoV-2 cytopathic effect; higher = more antiviral protection, active = above 15
Settings: 48 h

Measured: inhibition of SARS-CoV-2 cytopathic effect

Oc1cc2c(cc1O)CN(C(=S)NCCc1ccc(Cl)cc1)CCC2 [capsazepine]
inactive: 1 nM -5.03% | 8.33 nM -2.95% | 100 nM -0.11% | 833.33 nM -0.65% | 10000 nM 3.42%

NCC(=O)CCC(=O)O [5-aminolevulinic-acid]
inactive: 1 nM 1.18% | 8.33 nM 1.35% | 100 nM -3.53% | 833.33 nM -0.73% | 10000 nM 0.28%

CC(Oc1ccc(O)cc1)(P(=O)(O)O)P(=O)(O)O
inactive: 1 nM -3.21% | 8.33 nM -1.85% | 100 nM 3.91% | 833.33 nM -1.36% | 10000 nM -1.37%

C[C@H]1[C@H](NC(=O)/C(=N\OC(C)(C)C(=O)O)c2csc(N)n2)C(=O)N1S(=O)(=O)O [aztreonam]
inactive: 1 nM 3.78% | 100 nM 1.14% | 833.33 nM -1.55% | 10000 nM 0.92%
active: 8.33 nM 20%

COC(=O)N[C@H](C(=O)N1CCC[C@H]1c1nc(-c2ccc3c(c2)O[C@@H](c2ccccc2)n2c-3cc3cc(-c4c[nH]c([C@@H]5CCCN5C(=O)[C@@H](NC(=O)OC)C(C)C)n4)ccc32)c[nH]1)C(C)C [elbasvir]
inactive: 1 nM 1.03% | 8.33 nM 1.52% | 100 nM 0.09% | 833.33 nM -1.19% | 10000 nM -4.27%

CCOP(=S)(OCC)Oc1cc(C)nc(C(C)C)n1 [dimpylate]
inactive: 1 nM 1.47% | 8.33 nM -0.54% | 100 nM 2.07% | 833.33 nM 1.11% | 10000 nM -3.47%

CCCC(C)NC(=O)c1ccc(Cl)c(Cl)c1 (stereo not given)
inactive: 1 nM 1.38% | 8.33 nM 1.88% | 100 nM 1.26% | 833.33 nM -2.38% | 10000 nM -1.56%

CCOc1ccccc1C(N)=O [ethenzamide]
inactive: 1 nM 5.35% | 8.33 nM 3.1% | 100 nM 2.44% | 833.33 nM 2.62% | 10000 nM 4.34%

COc1ccc(C2CNC(=O)NC2)cc1O[C@H]1C[C@@H]2CC[C@H]1C2 [atizoram]
inactive: 1 nM -0.64% | 8.33 nM 1.37% | 100 nM -0.71% | 833.33 nM -0.02% | 10000 nM -1.24%

CC(C)Oc1ccc2c(=O)c3cc(C(=O)O)ccc3oc2c1
inactive: 1 nM -2.35% | 8.33 nM -1.43% | 100 nM -1.13% | 833.33 nM -1.68% | 10000 nM -1%

N.N.O=C([O-])C[O-].[Pt+2] [nedaplatin]
inactive: 1 nM -3.28% | 8.33 nM -2.76% | 100 nM -0.64% | 833.33 nM -1.21% | 10000 nM -2.85%

O=C1CCc2cc(OCCCCc3nnnn3C3CCCCC3)ccc2N1 [cilostazol]
inactive: 1 nM -1.01% | 8.33 nM -0.9% | 100 nM 1.96% | 833.33 nM -0.77% | 10000 nM -0.84%

OCCN1CCN(CC/C=C2/c3ccccc3Sc3ccc(Cl)cc32)CC1 [zuclopenthixol]
inactive: 1 nM -1.15% | 8.33 nM -3.42% | 100 nM -1.94% | 833.33 nM -3.61% | 10000 nM 8.42%

C[n+]1ccccc1C=NO [pralidoxime]
inactive: 1 nM 1.86% | 8.33 nM 0.25% | 100 nM 0.14% | 833.33 nM 0.94% | 10000 nM 1.11%

Cn1cc(/C=C2\C(=O)Nc3cccnc32)c2ccccc21
inactive: 1 nM -2.16% | 8.33 nM -2.36% | 100 nM 2.94% | 833.33 nM 0.64% | 10000 nM 4.71%

COc1cc(N)c(Cl)cc1C(=O)OCCN1CCCCC1
inactive: 1 nM 2.34% | 8.33 nM 2.09% | 100 nM 1.8% | 833.33 nM 1.01% | 10000 nM 2.59%

C[C@H]1C[C@H]2[C@@H]3CCC4=CC(=O)C=C[C@]4(C)[C@@]3(F)[C@@H](O)C[C@]2(C)[C@@]1(O)C(=O)CO [betamethasone]
inactive: 1 nM 0.395% | 8.33 nM -1.08% | 100 nM 2.04% | 833.33 nM 1.69% | 10000 nM -0.195%

O=C(NC1CCN(CCCCC2(C(=O)NCC(F)(F)F)c3ccccc3-c3ccccc32)CC1)c1ccccc1-c1ccc(C(F)(F)F)cc1 [lomitapide]
active: 10000 nM 20.9%
inactive: 1 nM 0.13% | 8.33 nM -1.36% | 100 nM 0.35% | 833.33 nM -1.45%

CCOC(=O)Nc1ccc2c(c1)N(C(=O)CN(C)C)c1ccccc1CC2 [tiracizine]
inactive: 1 nM 3.29% | 8.33 nM -0.87% | 100 nM -0.27% | 833.33 nM 1.89% | 10000 nM 0.68%

N[C@@H](CSC(c1ccccc1)(c1ccccc1)c1ccccc1)C(=O)O [S-trityl-L-cysteine]
inactive: 1 nM -0.89% | 8.33 nM -0.64% | 100 nM -2.17% | 833.33 nM -0.68% | 10000 nM -1.72%

COc1cc(NS(=O)(=O)c2ccc(N)cc2)ncn1 [sulfamonomethoxine]
inactive: 1 nM 0.65% | 8.33 nM 1.44% | 100 nM -1.17% | 833.33 nM 1.1% | 10000 nM 1.17%

Cn1nnc2c(C(N)=O)ncn2c1=O [temozolomide]
inactive: 1 nM 0.73% | 8.33 nM -1.46% | 100 nM -0.92% | 833.33 nM -0.44% | 10000 nM -1.79%

CN[C@@H](C)C(=O)N[C@H](C(=O)N1CCC[C@H]1C(=O)N[C@H]1c2ccccc2C[C@H]1OCC#CC#CCO[C@@H]1Cc2ccccc2[C@@H]1NC(=O)[C@@H]1CCCN1C(=O)[C@@H](NC(=O)[C@H](C)NC)C1CCCCC1)C1CCCCC1
inactive: 1 nM 0.65% | 8.33 nM 4.06% | 100 nM 1.35% | 833.33 nM -6.56% | 10000 nM -3.86%

CC[C@H]1[C@@H]2C[C@H]3[C@@H]4N(C)c5ccccc5[C@]45C[C@@H]([C@@H]2[C@H]5O)N3[C@@H]1O [ajmaline]
inactive: 1 nM -1.1% | 8.33 nM -2.42% | 100 nM 0.36% | 833.33 nM 0.5% | 10000 nM -1.16%

CCCCCCC[N+](CC)(CC)CCCCc1ccc(Cl)cc1 [clofilium]
inactive: 1 nM 2.85% | 8.33 nM 1.44% | 100 nM 1.58% | 833.33 nM 1.2% | 10000 nM 3.38%

COc1ccnc(C[S+]([O-])c2nc3cc(OC(F)F)ccc3[nH]2)c1OC (stereo not given) [pantoprazole]
inactive: 1 nM -1.17% | 8.33 nM -2.35% | 100 nM -4.09% | 833.33 nM 0.78% | 10000 nM 0.79%

Cc1nnc(C(=O)NC(C)(C)c2nc(C(=O)NCc3ccc(F)cc3)c(O)c(=O)n2C)o1 [raltegravir]
inactive: 1 nM 3.09% | 8.33 nM -0.27% | 100 nM 2.75% | 833.33 nM 1.2% | 10000 nM 1.12%

CC(=O)Nc1ccccc1 [acetanilide]
inactive: 1 nM -1.3% | 8.33 nM 2.8% | 100 nM 1.67% | 833.33 nM 1.23% | 10000 nM 0.69%

CC(N)CCCC(C)(C)O (stereo not given) [heptaminol]
inactive: 1 nM 0.22% | 8.33 nM 3.55% | 100 nM 2.95% | 833.33 nM -3.4% | 10000 nM 0.76%

O=C(O)c1ccccc1-c1ccc(C(F)(F)F)cc1 [xenalipin]
inactive: 1 nM -4.08% | 8.33 nM 1.65% | 100 nM 4.8% | 833.33 nM 4.27% | 10000 nM -2.23%

Cc1ccnc(NC(=O)C(C)c2cccc(C(=O)c3ccccc3)c2)c1 (stereo not given) [piketoprofen]
inactive: 1 nM 0.01% | 8.33 nM 0.74% | 100 nM 2.28% | 833.33 nM -1.34% | 10000 nM 3.81%

NC(=O)C1=CN([C@@H]2O[C@H](COP(=O)(O)OP(=O)(O)OC[C@H]3O[C@@H](n4cnc5c(N)ncnc54)[C@H](O)[C@@H]3O)[C@@H](O)[C@H]2O)C=CC1 [coenzyme-I]
inactive: 1 nM -3.2% | 8.33 nM -4.29% | 100 nM 1.16% | 833.33 nM 1.03% | 10000 nM 1.66%

C=CCN1CC[C@]23CCCC[C@H]2[C@H]1Cc1ccc(O)cc13 [levallorphan]
inactive: 1 nM -1.28% | 8.33 nM 0.72% | 100 nM -1.34% | 833.33 nM -1.26% | 10000 nM -3.54%

O=C(Nc1ccccc1-c1cn2c(CN3CCNCC3)csc2n1)c1cnc2ccccc2n1
inactive: 1 nM 0.17% | 8.33 nM 1.58% | 100 nM -0.07% | 833.33 nM -3.31% | 10000 nM -26.2%

COc1cc2c(cc1OC)-c1cc3ccc(OC)c(OC)c3c[n+]1CC2 [palmatine-chloride]
inactive: 1 nM -2.25% | 8.33 nM 0.72% | 100 nM -0.15% | 833.33 nM -2.8% | 10000 nM 2.04%

N[C@@H](CS(=O)O)C(=O)O [L-cysteinesulfinic-acid]
inactive: 1 nM 0.48% | 8.33 nM 0.74% | 100 nM 1.16% | 833.33 nM -1.19% | 10000 nM 2.03%

Cc1ccc(NC(=O)c2cccc(C(C)(C)C#N)c2)cc1Nc1ccc2ncn(C)c(=O)c2c1
inactive: 1 nM 1.24% | 8.33 nM 2.77% | 100 nM -0.67% | 833.33 nM -2.75% | 10000 nM -1.17%

CC[C@]12CCCN3CCc4c(n(c5ccccc45)C(=O)C1)[C@@H]32 [vinburnine]
inactive: 1 nM -4.83% | 8.33 nM -3.72% | 100 nM -1.1% | 833.33 nM 0.35% | 10000 nM -0.52%

Cc1nc2cnc3ccc(C#Cc4cccnc4)cc3c2n1-c1ccc(C(C)(C)C#N)cc1
inactive: 1 nM -1.65% | 8.33 nM 8.23% | 100 nM -1.48% | 833.33 nM -1.07% | 10000 nM -1.26%
